Assay outcomes as filed in PubChem.
Rows were chosen to be rich in hits. Some 1.8% of all compounds tested hit in one or more screens of this group.
MLLE-PAM2 inh = inhibitors of PABP1 MLLE–PAM2 peptide binding, primary screen, biochemical, fluorescence polarization, FITC-PAM2, GST-MLLE. 0.36% of 360,000 active. inhibition, % at 20 µM; in the data active = inhibition above about 35%, passing the limit was not always enough;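 note: plate controls were DMSO wells with GST-MLLE for no effect and wells lacking GST-MLLE protein for full effect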
PABP polyA inh = PABP poly(A) RNA binding inhibitors, primary screen, biochemical, fluorescence polarization, uHTS; calls only at 35 µM; AID 2014, 2009; Polyadenylate-binding protein 1 (Homo sapiens), P11940; 1% of 290,000 active;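 note: calls also rest on retests at 20 µM and on dose response follow-up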
MEX-5 binding = MEX-5 zinc finger RNA-binding disruptors – biochemical, C. elegans, fluorescence polarization, MLPCN library, primary screen | 0.38% of 300,000 active | activity score (negative = inhibition of binding), % at 10 µM | Zinc finger protein mex-5 (Caenorhabditis elegans), Q9XUB2 | MEX-5/FITC-TCR2 RNA binding; stronger effect = lower value;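 active = inhibition past about -25% in most replicates, and total fluorescence under double the plate's negative control median, limit read from the data; inconclusive = replicates evenly split on the limit, or fluorescence at least double controls; inactive = too little inhibition in most replicates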;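 note: 0% = DMSO and -100% = 5 µM competing unlabeled TCR2 RNA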
eIF4H inh = human eIF4H binding inhibitors, primary screen, translation initiation inhibitor project, biochemical, uHTS, fluorescence polarization | Eukaryotic translation initiation factor 4H (Homo sapiens), Q15056 | eIF4H fluorescence polarization binding assay | inhibition, % at 35 µM | 0.94% of 290,000 active | AID 2012, 2009;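 note: calls also rest on retests at 20 µM and on dose response follow-up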
EBV gp42 inh = Epstein-Barr virus gp42 inhibitors, primary screen, biochemical, uHTS, fluorescence polarization; Glycoprotein 42 (Epstein-Barr virus (strain AG876)), Q1HVG2; Fluorescence polarization binding assay, mP read-out; inhibition, % (tested at 21.74 µM); 0.42% of 220,000 active; in the data active = inhibition above about 50%
Target sequence (Q1HVG2 whole entry, looked up): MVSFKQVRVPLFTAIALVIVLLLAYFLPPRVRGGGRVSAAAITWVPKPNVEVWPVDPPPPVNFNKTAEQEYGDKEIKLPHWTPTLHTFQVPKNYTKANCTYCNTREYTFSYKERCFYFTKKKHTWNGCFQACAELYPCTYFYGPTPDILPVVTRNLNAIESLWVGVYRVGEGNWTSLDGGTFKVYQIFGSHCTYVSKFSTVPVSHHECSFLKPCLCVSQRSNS
* = called active by the depositor; i = inactive; ? = inconclusive; nt = not tested or not shown; + = active, no number; ! = not active in a repeat. Unless noted, the rule behind the calls is not given here.

SMILES | MLLE-PAM2 inh | PABP polyA inh | MEX-5 binding | eIF4H inh | EBV gp42 inh
O=C(C1=NN(c2ccccc2)C2C(=O)N(c3ccccc3)C(=O)C12)c1ccccc1 (stereo not drawn) | 8.2 | i | -36.8* | 75.9 | 58.6*
CC(C)(C)c1ccc(NC(=O)c2cc(C3CCCN(C(=O)CCc4ccccc4)C3)on2)cc1 (stereo not drawn) | -16.1 | nt | nt | nt | nt
Cc1cccc(C)c1NC(=O)C(c1ccccc1)N1CCN(C/C=C/c2ccccc2)CC1 (stereo not drawn) | 8.9 | nt | nt | nt | nt
C=CCNc1ncnc2c1ncn2[C@H]1CN(Cc2cc(OC)c(OC)c(OC)c2)C[C@@H](CO)O1 | 10.4 | nt | nt | nt | nt
COc1ccc(NC(=O)COC(=O)CNS(=O)(=O)c2ccccc2)cc1OC | 5.3 | i | -3.4 | -5.3 | -13.5
O=[N+]([O-])c1cc(-c2ccccc2)cc([N+](=O)[O-])c1O | -6.3 | nt | nt | nt | nt
Cc1ccc(C)n1-c1sccc1C(=O)O | 45.5* | i | -36.0* | 107.3 | 9.6
CCc1nc2c(OCc3ccc(OC(F)F)cc3)cccn2c1N(C)C(=O)c1ccc(OC)cc1 | -7.3 | nt | nt | nt | nt
Cc1coc2c1C(=O)C(=O)c1c-2ccc2c(C)cccc12 | -0.8 | + | -4.9 | 78.4* | -16.1
O=C(N/N=C/c1ccncc1)c1cc([N+](=O)[O-])cc([N+](=O)[O-])c1O | 6.3 | i | -7.5 | 75.6* | -15.4
COc1cccc(C(=O)NCC2CCN(c3ccc(S(=O)(=O)N4CCOCC4)cc3)CC2)c1 | -1.4 | i | -30.1* | -0.1 | -14.9
Cc1ccc(/C=C2\C(=N)N3N=C(CC(=O)N4CCOCC4)SC3=NC2=O)o1 | -5.3 | i | -4.9 | 10.1 | nt
CCC1CCCCN1Cc1ccc(CNS(=O)(=O)c2ccc3c(c2)oc(=O)n3C)o1 (stereo not drawn) | -8.9 | + | 0.7 | 55.1* | -44.8
Nn1c(Cc2ccccc2F)nnc1SCC(=O)N1CC(=O)Nc2ccccc21 | -30.2 | i | 0.0 | 8.6 | 60.0*
COc1ccc2nc(C)cc(N3CCOCC3)c2c1 | -0.1 | i | 2.3 | -3.5 | 84.3*
C=C[C@]1(C)C=C2C(=O)[C@@]3(O)OC(=O)[C@@]4(CCCC(C)(C)[C@H]34)[C@@]2(O)CC1 | 5.1 | nt | nt | nt | nt
Cc1ccc(Cn2c(=N)c(C(=O)NCc3ccco3)cc3c(=O)n4ccccc4nc32)cc1 | -30.9 | + | -2.0 | 74.8* | 4.0
CCN(c1ccccc1)S(=O)(=O)c1cc(C(=O)O)ccc1C | -11.8 | + | -0.9 | 53.2* | -14.1
COc1ccccc1NC(=O)Cc1csc(NC(=S)Nc2ccccc2)n1 | 41.0* | i | 0.8 | -10.8 | 10.0
Nc1ccc(S(=O)(=O)Nc2cnc3ccccc3n2)cc1 | 10.3 | i | -2.8 | -9.6 | 5.8
Cc1c(C(C)(C)C)c(C=S)n2ccccc12 | 29.5 | + | 0.9 | 77.3* | 19.8
CCOC(=O)c1cc2c(ccn2C)n1CC(=O)N(Cc1ccccc1)c1ccccc1 | 40.8* | i | 1.1 | 12.3 | 7.5
COc1cccc(N=Nc2c(=O)[nH]n3c(=O)cc(C)[nH]c23)c1 | 22.8 | i | -32.4* | -10.4 | -6.1
O=C1NC[C@H](Cc2ccccc2)N(C[C@@H]2CCCN2C[C@H](Cc2ccccc2)N2C[C@H](Cc3ccccc3)N(CCc3ccccc3)C(=O)C2=O)C1=O | 4.8 | nt | nt | nt | nt
CCOC(=O)C1=CCN(S(=O)(=O)c2ccccc2C)C1c1ccc(C)cc1 (stereo not drawn) | 9.7 | nt | nt | nt | nt
SMILES | MLLE-PAM2 inh | PABP polyA inh | MEX-5 binding | eIF4H inh | EBV gp42 inh
CCOc1ccccc1NC(=O)Nc1ccc(OC)nc1 | 47.7* | + | ? | 68.4 | nt
Cc1ccc(C2CC(=O)Oc3cc(O)ccc32)cc1 (stereo not drawn) | 7.1 | + | -20.5 | 50.3* | 36.1
CN1OC[C@@H]2CN(S(=O)(=O)c3cc(Cl)cc(Cl)c3)[C@H](c3ccc(-c4ccc(C#N)cc4)cc3)C[C@@H]21 | 1.7 | nt | nt | nt | nt
Cc1ccccc1C(=O)NC(=S)Nc1ccc(Cc2ccncc2)cc1 | 25.3 | i | -1.9 | -8.2 | 0.3
O=C(O)C(CCCCNS(=O)(=O)c1ccc(F)cc1)NS(=O)(=O)c1ccc(F)cc1 (stereo not drawn) | -14.2 | +! | -0.1 | 95.7*! | nt
Cc1ccc(-n2c(SCC(N)=O)nnc2-c2cccnc2)c(C)c1 | -23.5 | i | -1.2 | 1.1 | -2.6
CCOc1ccccc1NC(=O)Nc1cccc(NC(C)=O)c1 | 0.5 | i | 1.2 | -4.2 | -19.0
O=c1[nH][nH]c2c(N=Cc3ccccc3O)ccc(F)c12 | 48.7* | ? | nt | ? | 11.8
CC(C)(CO)Nc1ncnc2onc(-c3ccc(F)cc3)c12 | 4.8 | + | 2.4 | 91.6* | nt
